BoNT-A LC inh2 – BoNT A light chain protease inhibition; inhibition, % at 10 µM; multiplex microsphere protease substrate cleavage, flow cytometry; hit rate 0.17% among 360,000; note: plate controls were buffer without enzyme for full effect and enzyme alone for no effect
MazEF act – MazEF (E. coli) toxin RNase activation; hit rate 0.32% among 350,000; activation, % at 20 µM; P0AE70; FAM/BHQ RNA-DNA oligo cleavage fluorescence, 5 h; in the data active = activation above about 50%
Target sequence (P0AE70 whole entry, looked up): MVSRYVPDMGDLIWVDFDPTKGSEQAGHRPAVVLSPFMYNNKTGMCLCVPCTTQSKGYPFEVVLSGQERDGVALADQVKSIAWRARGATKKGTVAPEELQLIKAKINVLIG
BoNT-F LC inh – blocks Botulinum neurotoxin F light chain protease. Multiplex microsphere protease cleavage assay, flow cytometry. inhibition, % at 10 µM. hit rate 0.22% among 360,000. AID 588497; in the data active = inhibition above about 35%, passing the limit was not always enough; inconclusive = no clear call, values can overlap the other calls; note: plate controls were buffer without enzyme for full effect and enzyme alone for no effect
Bead autofluor – flagged as autofluorescent in microsphere protease counterscreen. compound autofluorescence counterscreen, microsphere flow cytometry; active compounds read high. fluorescence intensity (concentration not given with the values). hit rate 3.1% among 360,000; in the data active = fluorescence intensity above about 16000; inconclusive = no clear call, values can overlap the other calls
Anthrax LF inh2 – inhibitors of Bacillus anthracis lethal factor protease; hit rate 0.12% among 360,000; inhibition, % at 10 µM; P15917; multiplex microsphere protease cleavage assay, LF; note: plate controls were buffer without enzyme for full effect and enzyme alone for no effect
An asterisk follows results filed as active; ! = repeats disagree. In the library only some 3.7% were active in any assay of this set; here they are far more common. Cut-off read from the data, not from the text of the source, unless noted: active = inhibition above about 30%; inconclusive = no clear call, values can overlap the other calls; inactive = below that.

What do the screens show for `O=[N+]([O-])c1cc(CN(CCO)CCO)ccc1O`?
BoNT-A LC inh2: -2; MazEF act: 4; BoNT-F LC inh: -8; Bead autofluor: 3668; Anthrax LF inh2: -9

How did O=S(=O)(Nc1ccc2oc(-c3ccccc3)nc2c1)c1ccccc1 do in these assays?
BoNT-A LC inh2: 0; MazEF act: 2; BoNT-F LC inh: -6; Bead autofluor: 9406; Anthrax LF inh2: -3

How did CCOc1ccc(C(CCc2ccccc2)NC(=O)c2ccccc2)cc1OCC (stereo unspecified) do in these assays?
BoNT-A LC inh2: inconclusive; MazEF act: -4; BoNT-F LC inh: 5; Bead autofluor: 21649*; Anthrax LF inh2: 2

Results for CCOC(=O)CCCCC1C(CCCC(=O)OCC)C=NN1C (stereo unspecified) ?
BoNT-A LC inh2: 0; MazEF act: -18; BoNT-F LC inh: 3; Bead autofluor: 4595; Anthrax LF inh2: -3

How did Cn1c(=O)oc2cc(S(=O)(=O)N3CCC4(CC3)OCCO4)ccc21 do in these assays?
BoNT-A LC inh2: 3; MazEF act: -55; BoNT-F LC inh: 3; Bead autofluor: 22987*; Anthrax LF inh2: -2

What do the screens show for `CN(C)c1nc(N)c2nccnc2n1`?
BoNT-A LC inh2: 0; MazEF act: 6; BoNT-F LC inh: -7; Bead autofluor: 2759; Anthrax LF inh2: -1

What do the screens show for `O=C(Nc1nncs1)C12CC3CC(CC(Cl)(C3)C1)C2`?
BoNT-A LC inh2: -1; MazEF act: 7; BoNT-F LC inh: inconclusive; Bead autofluor: 3970; Anthrax LF inh2: 9

What do the screens show for `CCOC(=O)c1nnn(-c2nonc2N)c1CNc1ccccc1`?
BoNT-A LC inh2: 0; MazEF act: -3; BoNT-F LC inh: 6; Bead autofluor: 5639; Anthrax LF inh2: 0

Results for COc1ccc(C(=O)NNC(=O)CSc2nnc(COc3ccc4ccccc4c3)n2C)cc1 ?
BoNT-A LC inh2: 2; MazEF act: -13; BoNT-F LC inh: 2; Bead autofluor: 15630; Anthrax LF inh2: -1

How did OC(CNCc1ccccc1)Cn1ccc2ccccc21 (stereo unspecified) do in these assays?
BoNT-A LC inh2: 2; MazEF act: 12; BoNT-F LC inh: -30; Bead autofluor: 3758; Anthrax LF inh2: -3

Results for Cc1cc(=O)oc(C)c1C(=O)NCC1COc2ccccc2O1 (stereo unspecified) ?
BoNT-A LC inh2: 6; MazEF act: -2; BoNT-F LC inh: 6; Bead autofluor: 20933*; Anthrax LF inh2: -6

What do the screens show for `O=C(/C=C/c1ccccc1Cl)NCc1cccs1`?
BoNT-A LC inh2: 0; MazEF act: 2; BoNT-F LC inh: -4; Bead autofluor: 2461; Anthrax LF inh2: -1

Results for N#Cc1ccc(CSc2nnc(-c3ccccc3)n2Cc2ccco2)cc1 ?
BoNT-A LC inh2: inconclusive; MazEF act: -2; BoNT-F LC inh: -2; Bead autofluor: 24109*; Anthrax LF inh2: -2

What do the screens show for `CCOC(=O)C1CCN(C(c2cc3ccc(C)cc3[nH]c2=O)c2nnnn2C2CCCCC2)CC1` (stereo unspecified)?
BoNT-A LC inh2: -3; MazEF act: -4; BoNT-F LC inh: 1; Bead autofluor: 28733*; Anthrax LF inh2: 1

How did CCN(CC)c1ccc(/C=N/N=C(N)N)c(O)c1 do in these assays?
BoNT-A LC inh2: 1; MazEF act: 32; BoNT-F LC inh: -12; Bead autofluor: 5450; Anthrax LF inh2: -9

Results for COc1cccc(-c2[nH]nc3c2C(c2ccsc2)C(C#N)=C(N)O3)c1 (stereo unspecified) ?
BoNT-A LC inh2: 2; MazEF act: 8; BoNT-F LC inh: 0; Bead autofluor: 22773*; Anthrax LF inh2: 1

What do the screens show for `CCCCn1nnnc1C(c1cc2ccccc2o1)N(Cc1ccccc1)Cc1ccccc1` (stereo unspecified)?
BoNT-A LC inh2: 0; BoNT-F LC inh: -3; Bead autofluor: 6684; Anthrax LF inh2: -6

How did O=C(Cn1nc(Cl)nc1Cl)c1cc2ccccc2oc1=O do in these assays?
BoNT-A LC inh2: 1; MazEF act: 1; BoNT-F LC inh: 2; Bead autofluor: 16246*; Anthrax LF inh2: -2

What do the screens show for `CC(C)(C)OC(=O)N1CCCN(C(c2ccnc3ccccc23)c2nnnn2-c2ccc3c(c2)OCCO3)CC1` (stereo unspecified)?
BoNT-A LC inh2: -1; BoNT-F LC inh: 5; Bead autofluor: 4144; Anthrax LF inh2: -10

What do the screens show for `CCC(OC(=O)c1cccs1)C(=O)NCc1ccc(C)cc1` (stereo unspecified)?
BoNT-A LC inh2: 0; MazEF act: 4; BoNT-F LC inh: -4; Bead autofluor: 4137; Anthrax LF inh2: -2

What do the screens show for `O=C(c1ccccc1)N1CCC2(CC1)OCCO2`?
BoNT-A LC inh2: 0; MazEF act: -2; BoNT-F LC inh: -7; Bead autofluor: 5478; Anthrax LF inh2: -2

Results for CC(C)(C)OC(=O)N1CC=C2C(C#N)=C(N)C(C#N)(C#N)[C@H](c3cccnc3)[C@H]2C1 ?
BoNT-A LC inh2: 1; MazEF act: 125*; BoNT-F LC inh: 6; Bead autofluor: 10291; Anthrax LF inh2: 0

Results for CCOc1cccc(C(=O)Nc2ccccc2C(=O)N2CCN(C)CC2)c1 ?
BoNT-A LC inh2: -2; MazEF act: 8; BoNT-F LC inh: 3; Bead autofluor: inconclusive; Anthrax LF inh2: 3

What do the screens show for `CCN(Cc1ccncc1)C(=O)c1ccccc1NS(=O)(=O)c1ccc(F)cc1`?
BoNT-A LC inh2: -1; MazEF act: 8; BoNT-F LC inh: 1; Bead autofluor: 3858; Anthrax LF inh2: -7

Results for COc1ccccc1NC(=O)N1CCN(c2ccc(F)cc2)CC1 ?
BoNT-A LC inh2: 1; MazEF act: 1; BoNT-F LC inh: 4; Bead autofluor: 4002; Anthrax LF inh2: -1

What do the screens show for `Cn1c(=O)c2cc(NC(=O)CCc3cccnc3)ccc2n1Cc1cccc(C(F)(F)F)c1`?
BoNT-A LC inh2: 0; BoNT-F LC inh: -3; Bead autofluor: 4306; Anthrax LF inh2: 2

How did COc1ccc(S(=O)(=O)NCc2ccccn2)cc1C do in these assays?
BoNT-A LC inh2: 0; MazEF act: 1; BoNT-F LC inh: 0; Bead autofluor: 3975; Anthrax LF inh2: 1

What do the screens show for `CNC(=O)N(C1=NCC(C)S1)c1ccc(F)cc1F` (stereo unspecified)?
BoNT-A LC inh2: inconclusive; MazEF act: -1; BoNT-F LC inh: -5; Bead autofluor: 23465*; Anthrax LF inh2: -3

How did CN(Cc1ccccc1)C(=O)c1ccccc1NC(=O)c1ccccc1 do in these assays?
BoNT-A LC inh2: 3; MazEF act: -4; BoNT-F LC inh: 2; Bead autofluor: 22709*; Anthrax LF inh2: 0

What do the screens show for `c1ccc(CNc2ncnc3c2oc2ccccc23)nc1`?
BoNT-A LC inh2: inconclusive; MazEF act: 0; BoNT-F LC inh: -1; Bead autofluor: 22122*; Anthrax LF inh2: -4

How did O=C(Nc1c(C(=O)N2CCOCC2)cnn1-c1ccccc1)c1ccco1 do in these assays?
BoNT-A LC inh2: inconclusive; MazEF act: -3; BoNT-F LC inh: -2; Bead autofluor: 23770*; Anthrax LF inh2: -4

Results for Cc1c(NC(C)c2ccccc2O)c(=O)n(-c2ccccc2)n1C (stereo unspecified) ?
BoNT-A LC inh2: -1; MazEF act: 4; BoNT-F LC inh: -1; Bead autofluor: 24008*; Anthrax LF inh2: -2

Results for CSc1nc2ccc(Cl)cc2[nH]1 ?
BoNT-A LC inh2: 5; MazEF act: -4; BoNT-F LC inh: 9; Bead autofluor: 20323*; Anthrax LF inh2: -9
